{"source": "PubChem BioAssay (Tox21)", "note": "Results filed as inconclusive are left out. Unmarked numbers belong to inactive results. The source made the active and inactive calls. Calls come from the whole dose curve. Non-standard residues stand in square brackets, D forms with d. Residues, ends and D or L forms follow the SMILES beside them. *: point of attachment. Sta = CC(C)C[C@H](N)[C@@H](O)CC(=O)O; Isovaleryl = CC(C)CC(=O)*"}
{"test": "qHTS assay for small molecule disruptors of the mitochondrial membrane potential - cell viability (AID 720634);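 note: human HepG2 liver cancer cells; % is set by controls: 0 for no effect and ±100 for the full control effect; nearly all actives have a fitted effect of over 20% in size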", "conditions": "HepG2 viability, ATP luminescence (CellTiter-Glo), 1 h; series mostly up to 83.2 µM; activity change, negative = cytotoxicity: at the top concentration", "in_short": "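Cytotoxicity was measured by ATP quantitation in HepG2 wells that had first been treated with compound for 1 hr and stained with m-MPI dye; CellTiter-Glo incubation was 30 min at room temperature.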"}
{"smiles": "COc1cnc(NS(=O)(=O)c2ccc(N)cc2)nc1", "activity change, negative = cytotoxicity": "-14.9% [at 39.1 µM]"}
{"smiles": "CCCCCCCCOCCC#N", "activity change, negative = cytotoxicity": "-0.965%"}
{"smiles": "NC[C@H]1O[C@H](O[C@H]2[C@H](O)[C@@H](O[C@H]3O[C@H](CO)[C@@H](O)[C@H](N)[C@H]3O)[C@H](N)C[C@@H]2N)[C@H](N)[C@@H](O)[C@@H]1O", "outcome": "inactive"}
{"smiles": "C=CCOC(=O)CCCCCCCC", "activity change, negative = cytotoxicity": "13.2% [at 95.3 µM]"}
{"smiles": "CC(C)(Sc1cc(C(C)(C)C)c(O)c(C(C)(C)C)c1)Sc1cc(C(C)(C)C)c(O)c(C(C)(C)C)c1", "activity change, negative = cytotoxicity": "-6.73% [at 39.1 µM]"}
{"smiles": "CC(=O)c1c(C)cc(C(C)(C)C)cc1C", "activity change, negative = cytotoxicity": "-16.2%"}
{"smiles": "Nc1cc(S(=O)(=O)O)ccc1O", "activity change, negative = cytotoxicity": "11.1%"}
{"smiles": "O=C(O)Cc1ccccc1Oc1ccc(Cl)cc1Cl", "activity change, negative = cytotoxicity": "-6.15%"}
{"smiles": "CCCCCCCCC1CO1", "note": "(centres undefined)", "activity change, negative = cytotoxicity": "3.4% [at 95.3 µM]"}
{"smiles": "N=C(N)N", "activity change, negative = cytotoxicity": "-3.27%"}
{"smiles": "COC(=O)c1ccc(C(=O)O)cc1", "activity change, negative = cytotoxicity": "4.55%"}
{"smiles": "CC(C)CC(=O)N[C@H](C(=O)N[C@H](C(=O)N[C@@H](CC(C)C)[C@@H](O)CC(=O)N[C@@H](C)C(=O)N[C@@H](CC(C)C)[C@@H](O)CC(=O)O)C(C)C)C(C)C", "note": "(Isovaleryl-VV[Sta]A[Sta]-OH)", "activity change, negative = cytotoxicity": "-1.22%"}
{"smiles": "Cc1ccc(O)c([N+](=O)[O-])c1", "activity change, negative = cytotoxicity": "5.13% [at 95.3 µM]"}
{"smiles": "Cc1ccc(NC(N)=O)cc1", "activity change, negative = cytotoxicity": "7.4% [at 95.3 µM]"}
{"smiles": "CCOCCOCCOC(C)=O", "activity change, negative = cytotoxicity": "2.99% [at 95.3 µM]"}
{"smiles": "CCCCCCCCCCCCCC(=O)OCC", "activity change, negative = cytotoxicity": "3.25%"}
{"smiles": "C[C@@H]1CC[C@@]2(OC1)O[C@H]1C[C@H]3[C@@H]4CC[C@H]5C[C@@H](O)CC[C@]5(C)[C@H]4CC(=O)[C@]3(C)[C@H]1[C@@H]2C", "activity change, negative = cytotoxicity": "5.28% [at 39.1 µM]"}
{"smiles": "CC(=O)Nc1ccc(S(=O)(=O)Nc2cc(C)on2)cc1", "activity change, negative = cytotoxicity": "9.25%"}
{"smiles": "C=CCn1cc[n+](C)c1", "activity change, negative = cytotoxicity": "3.98% [at 95.3 µM]"}
